Source: ChEMBL document CHEMBL3988442, “University of Dundee, Small-Polar-MMV Screening Library” (2021)
In all, about 48,000 compounds went through this assay and about 13,000 (27%) showed an effect of 50% or more. The list shows a part of the results.

test system: Wolbachia pipientis; test: Anti-Wolbachia Cell-Based Screen; type: functional; set-up: scale not given: in the data most compounds retested in dose-response had high values; settings: 5 µM

Compound	Percent Effect [%]
COc1ccc2c(ccn2CC(=O)Nc2n[nH]c(C(C)C)n2)c1	99.9
COCCNS(=O)(=O)c1cccc2c1CN(C(=O)c1cc(C)on1)CC2	-0.4963
Cc1noc(CS(=O)(=O)CC(=O)NC(C)c2ccccc2)n1 (stereo not drawn)	-0.1878
CN(C)c1nccc(-c2c[nH][nH]c2=O)n1	105.1
Cc1cc(C(=O)NC2CCc3c(ccc(=O)n3CC(C)C)C2)no1 (stereo not drawn)	105.4
CNc1nc2c(c(C(=O)N3CCCC3)n1)CN(Cc1nccn1C)CC2	14.28
CC(C)N1CCC(CC(=O)NC(C(=O)O)c2cc(F)ccc2F)CC1 (stereo not drawn)	9.298
COc1cc(N2CC[C@@H]3O[C@@H](c4ccncn4)C[C@H]3C2)ncn1	-28.63
COc1ccc2c(C)nc(N3CCN([C@H]4CCCC[C@@H]4O)CC3)nc2c1	-5.01
CC(=O)Nc1nc(C(=O)NCc2ccc(N3CCCCCC3)nc2)cs1	26.65
COc1ccc(NC(=O)N2CCC3(CC2)NC(=O)CC3C(=O)O)c(C)c1 (stereo not drawn)	2.707
CC1=Nc2c(c(=O)[nH]n2C2CCCCC2)C(c2ccc(C(=O)O)cc2)S1 (stereo not drawn)	110.1
Cc1noc(C)c1CN1CCn2cc(CN3CCCCC3)nc2C1.O=C(O)C(F)(F)F	100
CCN(C)Cc1cccc(CNC(=O)NCCc2ccccn2)c1	112.6
Cc1nc(CN2CCN(C(C)C(=O)NC3CCCC3)CC2)cs1 (stereo not drawn)	-11.13
Cc1cc(C)nc(CN(C)c2nc(C3CCCC3)nc3c2cnn3C)c1	180.1
O=C(C1CN(c2ncc(F)cn2)CC12CCOCC2)N1CC=CC1.O=C(O)C(F)(F)F (stereo not drawn)	-11.35
CC(=O)N1CCCN(C(=O)c2csc(-c3ccc(C)cc3C)n2)CC1	-4.506
Cl.Cl.NCC(=O)N1CCCC(c2cncc(Nc3ncccn3)n2)C1 (stereo not drawn)	-7.502
CCC(=O)NCC(=O)NCC(C)(C)c1cccc(Br)c1	13.04
COCC(c1ccccn1)N(C)C(=O)c1cc(-c2cccn2C)n[nH]1 (stereo not drawn)	-5.051
O=C(NCCNc1ncccn1)c1ccc(Cl)s1	24.49
COc1cc(N2CC[C@@H]3O[C@@H](C(=O)NC(C)C)C[C@@H]32)ncn1	103.8
COc1ncc(Cl)c(NCc2ccc([S+](C)[O-])cc2)n1 (stereo not drawn)	-2.144
COc1ncccc1CN1CCc2[nH]cnc2C1CCSC (stereo not drawn)	-5.01
CS(=O)(=O)Cc1nc(CN2CCc3ccccc3CC2)cs1	14.86

Compound	Percent Effect [%]
Cc1nccn1CCCC(=O)N1CCCC(c2noc(C(C)C)n2)C1 (stereo not drawn)	94.02
CC(C)n1[nH]c(=O)c2c1NC(=O)CSC2C1CCCCC1 (stereo not drawn)	-15.8
COc1cccc([C@@]2(O)CC[C@@H]3CN(C(=O)c4cn(C)nc4C)C[C@@H]32)c1	91.14
Cc1nc(NC2CCCCC2)cc(C2CCCNC2)n1.Cl (stereo not drawn)	84.03
Cc1cc(NCc2cc3n(n2)CCCN(C(=O)N(C)C)C3)ncn1	-7.228
CN(CC(F)(F)F)C(=O)CNC(=O)Cc1cccc(O)c1	-3.923
CC1CS(=O)(=O)CCN1Cc1ccccc1OCC(F)(F)F (stereo not drawn)	-0.5987
CN(C)c1cc(C(=O)N2CCCC(n3cccn3)C2)ccn1 (stereo not drawn)	-2.177
Cn1cccc1C(=O)N1C[C@@H]2C[C@@H](c3nc(C4CC4)cs3)O[C@@H]2C1.O=C(O)C(F)(F)F	215.5
CC(C)n1nc2c(cc1=O)CN(Cc1ccc(-n3cccn3)cc1)CC2	0.8403
COc1ccc(-c2noc(CCC(=O)N3CCOCC3(C)C)n2)cc1	3.097
CC(=O)N1CCCc2cc(Nc3nccn(C)c3=O)ccc21	8.205
COC1CCN(C(=O)c2nn(-c3ccc(C(C)C)cc3)cc2O)CC1	2.392
Cc1ccc(N2C[C@H]3OCC[C@H]3[C@H](C(=O)NC3CCCC3)C2)nn1	11.3
COCCN1C[C@@H]2CN(Cc3ccc(C)s3)CCC[C@]2(C(=O)O)C1.O=C(O)C(F)(F)F.O=C(O)C(F)(F)F	111.2
Cc1ccc(C(=O)N2CCC3(CCC(=O)N(CC(N)=O)C3)CC2)c(O)c1	-8.417
CC(CCc1ccc(F)c(F)c1)NS(=O)(=O)Cc1ccon1 (stereo not drawn)	102
O=C(NCc1ccccc1)c1nnc2ccc(N3CCOCC3)cc2n1	4.321
O=C(CC1OCCc2ccccc21)NCC1(O)CCCCC1 (stereo not drawn)	-10.96
Cc1ncc(CNC(=O)CCc2c(C)noc2C)c(C2CCCN2C)n1 (stereo not drawn)	116.8
COc1cccc(CN2CC[C@H]3[C@@H](C2)[C@H](c2ccsc2)CN3C(C)=O)c1	146.6
COc1ccc(-c2cnc(N(C)C)nc2C2CNCCO2)cc1.Cl (stereo not drawn)	76.7
Cc1cc(-c2nc(C3(NC(=O)OC(C)(C)C)CCC3)no2)on1	26.17
CC1CCN(C(=O)C2CCN(S(C)(=O)=O)CC2)c2ccccc21 (stereo not drawn)	3.869
O=C(O)c1coc(COc2cccc(F)c2)n1	4.925
CC1CN(C)CCN1C(=O)c1ccn(-c2ccc(F)cc2)n1 (stereo not drawn)	101.7

Compound	Percent Effect [%]
O=C(CN1CCCC1Cn1cccn1)NC1CCN(C2CC2)CC1 (stereo not drawn)	-5.086
Cc1cc(CC(=O)NCc2ccnc(OCC(F)(F)F)c2)no1	-12.47
CC(=O)NC[C@H]1OC[C@@H](NC2CCC(F)(F)CC2)[C@@H]1O	-10
CCN(CC1CCOC1)C(=O)Cn1nnn(-c2cccs2)c1=O (stereo not drawn)	-8.505
Cc1ccc(NS(=O)(=O)c2cnn(-c3ccccc3)c2)c(C(=O)O)c1	131.3
Cc1ccc(C(=O)NCC2CCN(C)c3ccccc32)c(=O)[nH]1 (stereo not drawn)	-6.721
CCOCc1ccccc1NC(=O)NC1CCN(CC(F)(F)F)C1 (stereo not drawn)	4.433
Cc1ncsc1CCC(=O)NC1CCN(c2ncccc2C#N)CC1	5.658
CN(Cc1nccs1)c1nc(-c2ccccn2)nc2c1CCNCC2	-16.23
Cc1noc(C)c1C(=O)N1CCC(c2[nH]ncc2S(C)(=O)=O)C1 (stereo not drawn)	95.01
CCOc1ccc(C(=O)N2Cc3cnc(CC(C)C)nc3C2)o1	-22.23
CC(C)C(=O)NCCCn1ncc2c(Cl)cccc21	-4.05
Cc1ccc(C(=O)NCC(O)c2cnn(C)c2)c(Br)c1 (stereo not drawn)	99.45
CCNC(=O)N(C)C(c1cccc(F)c1)c1ccccn1 (stereo not drawn)	4.567
Cn1c(=O)oc2ccc(NC(=O)N3CCOCC3)cc21	0.8661
Cc1cccc(NC(=O)CN(C)C(=O)c2ccc(-n3cccc3)nc2)n1	6.082
CCn1c(C2CCCN(S(=O)(=O)C3CC3)C2)nn(CCN(C)C)c1=O (stereo not drawn)	1.006
CC(=O)N1CC(=O)N(c2ccccc2)CC12CCN(Cc1ccsc1)C2 (stereo not drawn)	-2.634
COc1ccc(Cn2ccnc2)cc1F	137.9
Cn1ncc2c(=O)[nH]c(N3CCCC3c3cccs3)nc21 (stereo not drawn)	2.416
COc1cccc(CN2CCC(CO)(Cc3ccc(Cl)cc3)CC2)c1O	-4.953
Cc1ccc(-n2c(C)nnc2SCC(O)COCc2ccco2)cc1 (stereo not drawn)	-12.77
O=C(N[C@H]1CN(c2nc(CO)cs2)C[C@@H]1C1CC1)C1CCCCC1	92.34
CCOc1ccccc1C(CC(=O)Nc1ccc(C)cn1)NC(C)=O (stereo not drawn)	-11.24
c1cn(CC2CC2)c(C2CCN(CCC3CCOC3)CC2)n1 (stereo not drawn)	-2.095
Cn1ccnc1CN(CCO)C(=O)C1CCN(C(=O)C2CC2)CC1	-5.097

Compound	Percent Effect [%]
CCC(C)(C)NC(=O)CN(C)C(c1cccc(F)c1)c1ccccn1 (stereo not drawn)	3.895
CC(C)CCN1CN=C(NS(=O)(=O)c2ccc(F)cc2)NC1	13.74
CCCn1[nH]cc/c1=N\C(=O)CN1CCc2c(nc(C3CC3)n2C)C1	122.4
CCc1nc2ccccc2c(=O)n1CC1(O)CCN(C(=O)C2CC2)CC1.Cl	111.9
Cc1nc2cc(O)nn2c(C)c1CCC(=O)N(C)CCC(C)C	96.83
Cc1nc(C(=O)NCc2ccc(N3CCNC(=O)C3)c(F)c2)cs1	-8.487
O=C([C@H]1COC[C@H]2CN(CC3CC3)C[C@H]21)N1CCOCC1	21.74
CCN(CCC(=O)NC1CC1)Cc1ccc(Cl)s1	-9.828
Cc1ccc(C(=O)NCc2ccc(N(C)C)cc2)cn1	-15.59
CC(=O)c1ccc(C(=O)N2CCC(c3cc(O)nc(C)n3)CC2)s1	-1.622
C[C@@H]1CN(C(=O)CCc2nncn2C)C[C@@]1(O)C1CCC1	-1.808
COCCOc1ccnc(-c2noc([C@@H]3CCCN3CC(C)(C)C)n2)c1	20.74
CCN(CC)CCNC(=O)c1cnc(C(C)(C)C)s1	-7.701
CO[C@H]1CN(C(C)C)C[C@@H]1NC(=O)c1cc(COc2ccccc2)[nH]n1	-19.38
CCn1cc(C(=O)Nc2ccc(C)cc2C(=O)NC)cn1	-4.213
CNS(=O)(=O)c1ccc(C(=O)NC2CCc3nc(C)cn3C2)o1 (stereo not drawn)	-2.01
COc1ccc(CC(=O)N2CC[C@@H]3NC(=O)CC[C@@H]32)cc1	-10.22
Clc1ccccc1-c1nc(CNCCn2cccn2)cs1	-5.873
COc1ccc(CCNC(=O)C2CC2)c(Cl)c1	-15.6
O=C(O)C(F)(F)F.c1c2c(nn1CC1CC1)C(CNC1CCOCC1)OCC2 (stereo not drawn)	5.412
Cc1noc(-c2cccnc2N2CCN(c3cnn(C)c3)CC2)n1	-14.91
NC(=O)Cn1ccc(NC(=O)C2(c3ccc(F)cc3)CC2)n1	-13.95
CCCN(C)CC1CCN(c2ncc(Br)cn2)C1 (stereo not drawn)	-2.862
O=S(=O)(NCc1ccccc1)NCc1nc(-c2ccncc2)n[nH]1	-34.55
CNC(=O)[C@@H]1C[C@H](N)CN1Cc1cc2cc(OC)ccc2nc1O	8.618
